Read-out in test [1]: TIMP metallopeptidase inhibitor 1 (TIMP1), TIMP1 (gene 7076)
Nature of the test: BSK_hDFCGF_TIMP1: BioMAP Diversity Plus: hDFCGF Assay for TIMP metallopeptidase inhibitor 1 (TIMP1) Biomarker Activity (AID 2283062). As to conditions: primary human foreskin fibroblasts; actives raise or lower the signal. An outline of the steps:
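Primary human foreskin fibroblasts in the hDFCGF system were dosed with compound for 24 h, then TIMP-1 was measured by ELISA. Activity was fitted bidirectionally relative to DMSO control; parallel SRB staining assessed cytotoxicity.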

Read-out in test [2]: Monokine induced gamma interferon (MIG), CXCL9 (gene 4283)
Nature of the test: BSK_hDFCGF_MIG: BioMAP Diversity Plus: hDFCGF Assay for Monokine induced gamma interferon (MIG) Biomarker Activity (AID 2283063). The note with it: primary human foreskin fibroblasts; actives raise or lower the signal. An outline of the steps:
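ELISA read-out of MIG from primary human dermal fibroblasts 24 h post-dosing. Gain or loss of signal fitted bidirectionally, DMSO as baseline.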

Read-out in test [3]: Matrix Metallopeptidase 1 (MMP1), MMP1 (gene 4312)
The test can be described thus: BSK_hDFCGF_MMP1: BioMAP Diversity Plus: hDFCGF Assay for Matrix Metallopeptidase 1 (MMP1) Biomarker Activity (AID 2283064). The note with it: primary human foreskin fibroblasts; actives raise or lower the signal. An outline of the steps: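 hDFCGF primary fibroblasts (human foreskin); chemical added; 24 h; MMP1 by ELISA; bidirectional fit vs DMSO.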

Read-out in test [4]: Vascular cell adhesion molecule 1 (VCAM1), VCAM1 (gene 7412)
Nature of the test: BSK_hDFCGF_VCAM1: BioMAP Diversity Plus: hDFCGF Assay for Vascular cell adhesion molecule 1 (VCAM1) Biomarker Activity (AID 2283065).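 For AC50: VCAM-1 protein level quantified by ELISA after 24 h chemical exposure.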 The note with it: primary human foreskin fibroblasts; actives raise or lower the signal. In outline: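 Primary human foreskin fibroblasts (hDFCGF system) were dosed with chemical and VCAM-1 was measured by ELISA 24 h later. Bidirectional curve fitting used DMSO as negative control and activity baseline.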

Read-out in test [5]: Plasminogen activator inhibitor-1 (PAI1), SERPINE1 (gene 5054)
Nature of the test: BSK_hDFCGF_PAI1: BioMAP Diversity Plus: hDFCGF Assay for Plasminogen activator inhibitor-1 (PAI1) Biomarker Activity (AID 2283066). As to conditions: primary human foreskin fibroblasts; actives raise or lower the signal. In outline:
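PAI-1 levels, determined by ELISA, served as the endpoint in human foreskin fibroblast cultures exposed to compound for 24 h, with DMSO as baseline.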

Read-out in test [6]: Intercellular Adhesion Molecule 1 (ICAM1), ICAM1 (gene 3383)
Nature of the test: BSK_KF3CT_ICAM1: BioMAP Diversity Plus: KF3CT Assay for Intercellular Adhesion Molecule 1 (ICAM1) Biomarker Activity (AID 2283067). The note with it: primary human keratinocytes with fibroblasts; actives raise or lower the signal. An outline of the steps: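 Human keratinocyte plus foreskin fibroblast primary co-culture was exposed to chemical for 24 h. ICAM-1 was then quantified by ELISA, and the data were fit bidirectionally against DMSO as the negative control and baseline.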

Read-out in test [7]: Interferon-gamma inducible Protein 10 (IP10), CXCL10 (gene 3627)
The test can be described thus: BSK_KF3CT_IP10: BioMAP Diversity Plus: KF3CT Assay for Interferon-gamma inducible Protein 10 (IP10) Biomarker Activity (AID 2283068). As to conditions: primary human keratinocytes with fibroblasts; actives raise or lower the signal. In outline: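 ELISA read-out of IP-10 after 24 h chemical dosing of human skin primary co-culture (keratinocytes, foreskin fibroblasts). Gain or loss of signal relative to DMSO, bidirectional curve fit.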

Test [8] is described as follows: BSK_KF3CT_SRB: Viability Assessment in the BioMAP Diversity Plus: KF3CT Assay (AID 2283069).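 Note: total protein by sulforhodamine B staining as a cytotoxicity measure; read 24 h after compound addition; fitted for both signal gain and loss against DMSO baseline.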 The note with it: primary human keratinocytes with fibroblasts. In outline: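 Keratinocytes co-cultured with foreskin fibroblasts (human primary); chemical added, 24 h; fix 10% TCA, stain 0.1% SRB, A560. Bidirectional fit vs DMSO.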
Read-out in test [9]: Interleukin-1 alpha (IL1a), IL1A (gene 3552)
Nature of the test: BSK_KF3CT_IL1a: BioMAP Diversity Plus: KF3CT Assay for Interleukin-1 alpha (IL1a) Biomarker Activity (AID 2283070). The note with it: primary human keratinocytes with fibroblasts; actives raise or lower the signal. In outline: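 Chemicals were dosed onto co-cultured human keratinocytes and foreskin fibroblasts, IL-1a was quantified by ELISA at 24 h, and activity was fitted in both directions relative to DMSO controls.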

Read-out in test [10]: TIMP metallopeptidase inhibitor 2 (TIMP2), TIMP2 (gene 7077)
The test can be described thus: BSK_KF3CT_TIMP2: BioMAP Diversity Plus: KF3CT Assay for TIMP metallopeptidase inhibitor 2 (TIMP2) Biomarker Activity (AID 2283071). As to conditions: primary human keratinocytes with fibroblasts; actives raise or lower the signal. In outline: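 Keratinocyte–fibroblast co-culture, 24 h exposure; TIMP-2 ELISA, DMSO-normalised bidirectional fit. Parallel SRB (0.1%, TCA-fixed, 560 nm) total-protein staining gauges cytotoxicity.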

Read-out in test [11]: Transforming growth factor beta 1 (TGFb1), TGFB1 (gene 7040)
Nature of the test: BSK_KF3CT_TGFb1: BioMAP Diversity Plus: KF3CT Assay for Transforming growth factor beta 1 (TGFb1) Biomarker Activity (AID 2283072). As to conditions: primary human keratinocytes with fibroblasts; actives raise or lower the signal. In outline: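 Signal changes in either direction, relative to DMSO, define activity here. TGF-b1 is read by ELISA from a human keratinocyte-fibroblast co-culture 24 h post-dose.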

Read-out in test [12]: C-C motif chemokine 2 (Homo sapiens) (UniProt P13500)
The test can be described thus: BSK_KF3CT_MCP1: BioMAP Diversity Plus: KF3CT Assay for Monocyte Chemoattractant Protein 1 (MCP1/CCL2) Biomarker Activity (AID 2283073). The note with it: primary human keratinocytes with fibroblasts; actives raise or lower the signal. An outline of the steps:
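Human keratinocyte plus foreskin fibroblast primary co-culture exposed to chemical for 24 h. MCP-1 levels measured by ELISA. Bidirectional curve fitting relative to DMSO negative control as baseline.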

Read-out in test [13]: Matrix Metallopeptidase 9 (MMP9), MMP9 (gene 4318)
The test can be described thus: BSK_KF3CT_MMP9: BioMAP Diversity Plus: KF3CT Assay for Matrix Metallopeptidase 9 (MMP9) Biomarker Activity (AID 2283074).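 For AC50: MMP9 protein level quantified by ELISA in the co-culture.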 As to conditions: primary human keratinocytes with fibroblasts; actives raise or lower the signal. In outline:
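Human keratinocyte/foreskin fibroblast co-culture; compound added; 24 h; MMP-9 by ELISA; bidirectional fit vs DMSO baseline.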

Read-out in test [14]: urokinase plasminogen activator (uPA), PLAU (gene 5328)
Nature of the test: BSK_KF3CT_uPA: BioMAP Diversity Plus: KF3CT Assay for urokinase plasminogen activator (uPA) Biomarker Activity (AID 2283075). As to conditions: primary human keratinocytes with fibroblasts; actives raise or lower the signal. An outline of the steps: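 ELISA readout of uPA, analyzed for signal gain or loss relative to DMSO, from a human primary keratinocyte–foreskin fibroblast co-culture measured 24 h after chemical treatment.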

Read-out in test [15]: CD40, CD40 (gene 958)
Nature of the test: BSK_LPS_CD40: BioMAP Diversity Plus: LPS Assay for CD40 Biomarker Activity (AID 2283076). The note with it: primary human HUVEC with PBMC; actives raise or lower the signal. In outline: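 Primary human umbilical vein endothelial cells co-cultured with peripheral blood mononuclear cells, LPS-stimulated, were dosed with chemical and read 24 h later. CD40 levels were measured by ELISA and fitted bidirectionally against DMSO as negative control and baseline.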

Read-out in test [16]: E-selectin (Homo sapiens) (UniProt P16581)
Nature of the test: BSK_LPS_Eselectin: BioMAP Diversity Plus: LPS Assay for Eselectin Biomarker Activity (AID 2283077). The note with it: primary human HUVEC with PBMC; actives raise or lower the signal. An outline of the steps: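 Human umbilical vein endothelial cells co-cultured with peripheral blood mononuclear cells under LPS stimulation; E-selectin measured by ELISA 24 h after chemical dosing. Activity fitted bidirectionally against DMSO as negative control and baseline.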

Read-out in test [17]: Interleukin-8 (IL8), CXCL8 (gene 3576)
The test can be described thus: BSK_LPS_IL8: BioMAP Diversity Plus: LPS Assay for Interleukin-8 (IL8) Biomarker Activity (AID 2283078). As to conditions: primary human HUVEC with PBMC; actives raise or lower the signal. In outline: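 Human umbilical vein endothelial cells co-cultured with PBMC were stimulated with LPS; IL-8 levels were measured by ELISA 24 h after chemical dosing. Activity was fitted bidirectionally against DMSO as negative control and baseline.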

Test [18] in a line: BSK_LPS_SRB: Viability Assessment in the BioMAP Diversity Plus: LPS Assay (AID 2283079).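 Note: total protein by sulforhodamine B absorbance as a cytotoxicity measure; measured one day after compound addition; fitted in both directions against DMSO so loss or gain of signal counts.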 The note with it: primary human HUVEC with PBMC. In outline:
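Human umbilical vein endothelial cells co-cultured with PBMC (LPS system) were dosed for 24 h. Total protein was stained with 0.1% sulforhodamine B after 10% TCA fixation, read at 560 nm, and fitted bidirectionally against DMSO baseline.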

Read-out in test [19]: Monocyte Chemoattractant Protein-1 (MCP1), CCL2 (gene 6347)
The test can be described thus: BSK_LPS_MCP1: BioMAP Diversity Plus: LPS Assay for Monocyte Chemoattractant Protein-1 (MCP1) Biomarker Activity (AID 2283081).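 For AC50: co-culture stimulated with LPS; secreted MCP-1 protein quantified by ELISA in culture supernatant.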 As to conditions: primary human HUVEC with PBMC; actives raise or lower the signal. In outline: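 HUVEC plus PBMC co-culture (human primary cells, LPS system) exposed to test chemical for 24 h; MCP-1 measured by ELISA. Bidirectional curve fitting against DMSO baseline; parallel SRB total-protein staining flags overt cytotoxicity.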

Read-out in test [20]: Interleukin-1 alpha (IL1a), IL1A (gene 3552)
Nature of the test: BSK_LPS_IL1a: BioMAP Diversity Plus: LPS Assay for Interleukin-1 alpha (IL1a) Biomarker Activity (AID 2283080). As to conditions: primary human HUVEC with PBMC; actives raise or lower the signal. In outline:
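Human umbilical vein endothelial cells co-cultured with peripheral blood mononuclear cells were LPS-stimulated and exposed to test chemicals for 24 h. IL-1 alpha was quantified by ELISA, with bidirectional curve fitting against DMSO as the negative control and baseline.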

Experimental findings from PubChem BioAssay (EPA / NIEHS) are described below.

In general, AC50 refers to the concentration at which the activity in the assay is half-maximal.

Structures are written as SMILES. Active and inactive are the calls of the source. Rule for the calls: active = hit-call score of the fitted dose curve at least 0.9, where 1 is the maximum; inactive = score below 0.9.

Sequence of E-selectin (Homo sapiens) (P16581 whole entry, looked up): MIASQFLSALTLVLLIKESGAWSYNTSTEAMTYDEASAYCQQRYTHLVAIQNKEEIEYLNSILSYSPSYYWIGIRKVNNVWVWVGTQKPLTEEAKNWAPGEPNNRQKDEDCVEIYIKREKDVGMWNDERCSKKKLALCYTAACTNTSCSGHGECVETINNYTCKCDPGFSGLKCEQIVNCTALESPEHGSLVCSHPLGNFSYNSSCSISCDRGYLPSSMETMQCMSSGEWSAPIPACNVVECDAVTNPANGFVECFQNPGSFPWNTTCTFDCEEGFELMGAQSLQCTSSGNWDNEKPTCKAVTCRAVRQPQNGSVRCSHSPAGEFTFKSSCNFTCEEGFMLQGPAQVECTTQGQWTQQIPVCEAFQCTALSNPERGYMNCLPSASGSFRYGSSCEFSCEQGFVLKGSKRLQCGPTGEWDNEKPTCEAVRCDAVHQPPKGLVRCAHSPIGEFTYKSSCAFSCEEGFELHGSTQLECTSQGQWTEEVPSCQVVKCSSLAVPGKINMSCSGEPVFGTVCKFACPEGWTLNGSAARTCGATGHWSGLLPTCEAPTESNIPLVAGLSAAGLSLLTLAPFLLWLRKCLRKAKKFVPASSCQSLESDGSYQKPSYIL

For `COCC(C)OCC(C)OCC(C)O` (stereo not drawn), the result in [1], in test [2], in [3], in test [4], in test [5] and in [6] was inactive. Further, the result in test [7], in test [8], in test [9], in test [10], in [11] and in test [12] was inactive. Also, the outcome in [13], in [14], in [15], in [16], in test [17] and in test [18] was inactive. Further, the outcome in test [19] was inactive.

In the case of `Cc1ccc2oc(CN(Cc3ccccc3)C(=O)Nc3c(F)cc(F)cc3F)c(-c3ccc(Cl)cc3)c2c1`, the result in [1], in [2], in test [3], in test [4], in test [6] and in [7] was inactive. The result in test [8], in [9], in test [11], in [12], in test [13] and in test [14] was inactive. Moreover, the outcome in test [15], in test [16], in test [17], in [18] and in test [19] was inactive. In addition, the AC50 in test [5] was 0.999 µM (active); in test [10] it was 26.4 µM (active).

As for `COc1ccc2cc(S(=O)(=O)N[C@H](CC(=O)N[C@H](Cc3ccc(CN4[C@H](C)CCC[C@@H]4C)cc3)C(=O)N(C)C(C)C)c3ccc4c(c3)OCO4)ccc2c1`, the AC50 is 37.4 µM (active) in test [1]; 33.3 µM (active) in test [2]; 31.5 µM (active) in test [3]; 32.1 µM (active) in [4]; 26 µM (active) in test [5]; 29.3 µM (active) in test [7]. For the same compound, the concentration at half-maximal activity (AC50) in test [8] was 31.7 µM (active); in test [10], 27.6 µM (active); in test [13], 32.8 µM (active); in [15] it was 11.6 µM (active); in test [16] it was 31.3 µM (active); in [17], 5.7 µM (active). Also, the AC50 in [18] is 15.5 µM (active); in test [20], 14.5 µM (active); in test [19], 23.1 µM (active). Further, the result in test [6], in test [9], in [11], in test [12] and in [14] was inactive.
